Only some compounds are listed: those with a hit (about 9% of all), similar ones and a draw of the others.
HTT ATP protect: Huntington cell model cytoprotection by ATP luminescence | PC12 HTT-Q103 induced, cytoprotection, ATP luminescence, 40 h | Potency, µM (highest dose often 56.4 µM), for inactives: cytoprotection (ATP increase), most hits filed as activators | 230,000 compounds, 0.14% hits | AID 1471; also: % of control where 0% means no effect; nearly all actives have a fitted effect of over 45% in size
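Stable PC12 Q103-GFP cells in serum-supplemented, phenol red-free DMEM; induction by tebufenozide at 100 nM final; compound dose series; cell viability quantified luminescently from ATP.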
Lamin A splicing: modulators of lamin A splicing; HeLa LMNA splicing GFP/RFP minigene ratio, 48 h; 200,000 compounds, 0.01% hits; AID 1487; Potency, µM (highest dose often 46.1 µM), for inactives: at the highest dose ratio change, negative = inhibition, usual class: inhibitors; active = well fitted inhibition curve with a large enough effect in the signal ratio, with a control signal flat, not every such curve was filed as active; inconclusive = small, poorly fitted or top-dose-only effect, or effect the other way, or a change in a side signal; the % refers to the signal ratio; also: % is scaled to controls: 0 for no effect and ±100 for the full control effect
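S3 HeLa cells stably expressing lamin A-EGFP splicing minigene plus DsRed2, 600 cells/well, 48 h compound exposure at 37C. Laser-scanning cytometry; analysed as GFP (500-530 nm)/RFP (575-640 nm) total intensity ratio; 0.5% DMSO vehicle.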
ALDH1A1 inh: blocks purified human ALDH1A1 activity. Purified ALDH1A1, NADH fluorescence, propionaldehyde substrate. P00352. Potency, µM (doses to about 75.3 µM), for the others: at the highest dose activity, negative = inhibition, most hits filed as inhibitors. AID 1030. 220,000 compounds, 7.3% hits; active = well fitted inhibition curve with a large enough effect, not every such curve was filed as active; inconclusive = small, poorly fitted or top-dose-only effect, or another doubt; inactive = no such curve, though single readings can be large or run the other way;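 also: plate controls were no enzyme wells and a reference inhibitor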
Target sequence (P00352 whole entry, looked up): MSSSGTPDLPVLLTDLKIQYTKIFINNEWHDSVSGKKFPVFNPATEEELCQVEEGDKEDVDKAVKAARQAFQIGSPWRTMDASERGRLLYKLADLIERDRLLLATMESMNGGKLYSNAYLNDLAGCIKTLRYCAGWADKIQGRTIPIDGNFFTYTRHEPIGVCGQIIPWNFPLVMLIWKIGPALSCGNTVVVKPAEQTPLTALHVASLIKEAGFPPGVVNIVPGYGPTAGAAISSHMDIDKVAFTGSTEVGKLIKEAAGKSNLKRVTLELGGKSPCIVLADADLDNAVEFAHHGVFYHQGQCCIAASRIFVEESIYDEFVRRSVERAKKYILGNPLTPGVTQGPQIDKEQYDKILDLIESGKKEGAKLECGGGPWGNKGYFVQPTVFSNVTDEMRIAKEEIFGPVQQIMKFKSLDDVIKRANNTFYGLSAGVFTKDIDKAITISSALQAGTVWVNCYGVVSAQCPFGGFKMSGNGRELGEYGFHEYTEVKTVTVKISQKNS
HPGD block: inhibitors of human 15-hydroxyprostaglandin dehydrogenase (HPGD) | 150,000 compounds, 4.3% hits | P15428 | Potency, µM, without a hit: top-dose activity change, negative = inhibition, actives largely listed as inhibitors | purified HPGD, NADH fluorescence kinetic, PGE2 substrate; active = well fitted inhibition curve with a large enough effect, not every such curve was filed as active; inconclusive = small, poorly fitted or top-dose-only effect, or another doubt; inactive = no such curve, though single readings can be large or run the other way; also: % is scaled to controls: 0 for no effect and ±100 for the full control effect
Target sequence (P15428 whole entry, looked up): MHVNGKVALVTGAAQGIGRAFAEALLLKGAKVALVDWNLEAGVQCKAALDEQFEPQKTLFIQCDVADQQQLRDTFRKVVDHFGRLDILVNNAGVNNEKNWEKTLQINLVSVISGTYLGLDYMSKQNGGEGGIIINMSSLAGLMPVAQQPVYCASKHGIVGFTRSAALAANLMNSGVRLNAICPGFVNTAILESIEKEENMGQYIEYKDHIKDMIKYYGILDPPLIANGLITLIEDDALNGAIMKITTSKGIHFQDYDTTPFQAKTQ
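NADH formation kinetics: reaction with 30 uM PGE2 and 1 mM NAD+ (final), 20 nM enzyme, Tris-HCl pH 8 with Tween 20, after 15 min compound preincubation at room temperature. Fluorescence change, last versus first of five reads.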
HttQ103 aggreg: inhibitors of mutant huntingtin aggregate formation in PC12 cells. PC12 HttQ103-GFP aggregates, Acumen cytometry, 40 h. Potency, µM (top dose mostly 46.1 µM), without a hit: at the top dose activity change, negative = inhibition, actives largely listed as inhibitors. 220,000 compounds, 1.1% hits. AID 1688; also: % is scaled to controls: 0 for no effect and ±100 for the full control effect; nearly all actives have a fitted effect of over 60% in size
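Quantitative HTS on tebufenozide-induced (100 nM) PC12 cells stably expressing polyQ103 Huntingtin exon 1–GFP. Reduction of bright GFP aggregates, detected by laser scanning cytometry after lysis, identified actives across the titration.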
Luc counter: Kinase-Glo luciferase inhibition (counter-screen) | Kinase-Glo luciferase, ATP luminescence, 8 min | AID 1379 | Potency, µM (top dose mostly 38.3 µM), without a hit: at the highest dose activity change, negative = inhibition, most hits filed as inhibitors | 200,000 compounds, 0.28% hits; also: % is scaled to controls: 0 for no effect and ±100 for the full control effect; nearly all actives have a fitted effect of over 60% in size
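Substrate mix (final 50 mM imidazole pH 7.2, 50 mM KCl, 7 mM MgCl2, 10 uM ATP, 0.01% Tween 20, 0.05% BSA) plus pin-tool compound, then Kinase-Glo detection mix; 8 min ambient, luminescence read.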
* marks the source's active call; other numbers are inactive results; ? = inconclusive; · = no result given; [ ] = remark or other dose. Unless noted, calls follow the shape of the dose curve; as a rule, active = well fitted curve in the direction sought with a large enough effect; inconclusive = small, poorly fitted or top-dose-only effect, or another doubt; inactive = no such curve, though single readings can be large; an effect the other way counts as inactive or inconclusive. Potency is read from the fitted curve at half-maximal effect.

SMILES	HTT ATP protect	Lamin A splicing	ALDH1A1 inh	HPGD block	HttQ103 aggreg	Luc counter
CCOc1ccc(/C=C/C2=Cc3c(sc(NC(=O)CSc4n[nH]c(N)n4)c3C#N)C(C)(C)C2)cc1	-103.7%	?	25.1µM*	?	?	-4.7%
CCn1c(SCC(=O)c2ccc(O)c(O)c2)nnc1-c1ccc(C)cc1	-19.9%	?	0.4%	-14.5%	-16.5%	-9.4%
Cc1ccc(NC2=NCC(=O)N2Cc2ccccc2)c(C)c1	-0.1%[10 µM]	6.2%	-3.7%	-3.1%	17.7%	0.0%
O=C1c2cccnc2C(Nc2ccccc2Br)N1Cc1ccco1 (stereo not given)	-11.2%	·	25.1µM*	·	-20.4%	-7.0%
COc1ccc(CNC(=O)CCCOc2cc(=O)n(C)c3ccccc23)cc1	13.1%	-4.6%	7.5%	-12.9%	17.4%	1.9%
CCCOc1ccc(N2C(=O)CC(N3CCN(C(=O)c4ccco4)CC3)C2=O)cc1 (stereo not given)	-0.6%[10 µM]	-6.3%	?	7.4%	16.3%	2.9%
CCC1CCCCN1S(=O)(=O)c1ccc(C(=O)Nc2nnc(-c3ccccc3Cl)o2)cc1 (stereo not given)	29.1%[10 µM]	?	2.7%	-2.9%	7.94µM*	2.8%
CCn1c(SCC(=O)c2ccc(NS(=O)(=O)c3ccccc3)cc2)nnc1-c1cccs1	-11.0%[0.074 µM]	-4.4%	?	22.4µM*	-2.2%	3.0%
COc1ccccc1-c1nnc2sc(COc3ccc(Cl)cc3Cl)nn12	-13.9%	?	12.3%	1.26µM*	?	0.3%
Cc1ccc(-c2cc(C(=O)N/N=C/C=C/c3ccccc3)n[nH]2)s1	7.2%[10 µM]	?	?	31.6µM*	20.0%	0.1%
O=C(O)C(S)[C@@H](S)C(=O)O (stereo not given in full)	?	·	3.55µM*	4.47µM*	·	-4.7%
O=C(O/N=C/c1ccc2c(c1)OCO2)c1ccccc1Cl	-17.9%	-0.6%	?	?	2.5%	11.2µM*
Cc1ccc(NC(=O)c2cc(=O)c3ccccc3o2)c(C)c1	15.8%[10 µM]	-2.8%	1.9%	-4.9%	-30.7%	0.3%
CCOC(=O)c1ccc(NC(=O)CC2SCCNC2=O)cc1 (stereo not given)	1.4%[0.074 µM]	?	12.6µM*	-4.1%	-1.0%	-2.5%
COc1nc(NCCO)nc(Nc2ccc([N+](=O)[O-])cc2)n1	9.5%[10 µM]	-11.5%	?	20µM*	-5.4%	7.1%
COC(=O)c1cccc(C#CC(NP(=O)(c2ccccc2)c2ccccc2)c2ccccc2)c1 (stereo not given)	-3.4%	·	12.6µM*	-11.7%	-2.4%[9.22 µM]	-3.1%
O=C(N/N=C\c1ccc(Br)o1)C1COc2ccccc2O1 (stereo not given)	-10.2%[10 µM]	-21.2%[46 µM]	?	·	-13.2%[9.22 µM]	2.5%
COc1ccc2occ(C(=O)c3ccccc3)c2c1	·	·	-12.0%	·	-11.0%	-5.2%
Cc1ccccc1-c1nn(-c2ccc(F)cc2F)cc1CNCCN(C)C	-2.6%[10 µM]	?	-10.9%	·	-6.1%[9.22 µM]	-1.0%
O=C(NC(=S)Nc1ccc(S(=O)(=O)N2CCCCC2)cc1)c1ccccc1	-13.4%	-0.4%	9.46µM*	-15.6%	-4.0%	-3.8%
Cc1cc(C2C(C#N)=C(N)SC(N)=C2C#N)c(C)s1	-1.1%	4.3%	25.1µM*	20µM*	-20.0%	0.9%
C=CC[C@H]1CC(C)=C[C@H](CC=C)N1	-21.2%	·	-3.1%	·	-0.2%	-0.5%
CCOc1ccc(S(=O)(=O)Nc2ccccc2C(=O)NCC2CCCO2)cc1 (stereo not given)	-3.7%	-4.3%	?	?	-3.5%	-3.7%
COCCNC(=S)NNc1ccccc1[N+](=O)[O-]	-39.1%	·	25.1µM*	·	-4.1%	-2.0%
O=C(CCc1ccc(S(=O)(=O)NCCc2ccccc2)cc1)NCc1ccc2c(c1)OCO2	-8.1%	0.1%	?	-7.6%	-3.2%	-2.8%
SMILES	HTT ATP protect	Lamin A splicing	ALDH1A1 inh	HPGD block	HttQ103 aggreg	Luc counter
O=C(Nc1ccccc1F)c1ccc(COc2ccc(Cl)cc2Cl)o1	21.5%[10 µM]	-13.5%	28.2µM*	-15.5%	-5.3%	1.6%
Cc1nc(Nc2ccc(C(=O)O)cc2)sc1-c1ccccc1	-23.3%	·	11.8%	·	15.3%	1.4%
CC(C)(C)C1CCc2sc(C(=O)NNC(=O)CCl)cc2C1 (stereo not given)	-80.5%	·	3.16µM*	·	-20.0%	7.1%
O=C(NCc1ccc(Cl)cc1)C(=O)NCC1OCCN1S(=O)(=O)c1ccc2c(c1)OCCO2 (stereo not given)	·	?	?	-2.7%	-0.2%	1.5%
Cc1nn(Cc2ccccc2Cl)c(C)c1NC(=O)CCCn1nc([N+](=O)[O-])c(Cl)c1C	1.7%[10 µM]	-14.4%	8.91µM*	-10.4%	-18.6%	9.7%
COc1cccc(/C=C/C(=O)c2cccc([N+](=O)[O-])c2)c1	-40.4%	?	?	·	8.0%	-2.5%
CCOc1ccc(C(C)=O)cc1CSc1nnc(-c2cccs2)n1CC1CCCO1 (stereo not given)	-32.2%	1.6%	8.91µM*	-9.6%	4.8%	-2.0%
CC(C)c1cc(C(=O)NCc2cccnc2)no1	-13.5%	12.1%	-0.2%	2.8%	-4.1%	-0.1%
COc1cc(NC(=O)Cn2ncc(Cl)c(Cl)c2=O)c(C)cc1[N+](=O)[O-]	-167.5%	?	2µM*	·	?	-2.1%
CN(C(=O)c1cnc(N2CCN(c3ncccn3)CC2)c2ccccc12)c1ccc(Cl)cc1	-31.9%	?	8.8%	22.4µM*	-4.8%	-1.8%
Cc1ccc(C(C(=O)NC2CCCC2)N(C(=O)c2csnn2)C2CCCC2)o1 (stereo not given)	11.0%	6.9%	-15.4%	·	9.7%	·
CCOc1ccc(CC(=O)C2=C(N3CCOCC3)CC(C)(C)CC2=O)cc1OCC	-7.4%	12.6%[46 µM]	39.8µM*	·	3.4%	3.0%
Nc1nc(Sc2ccc([N+](=O)[O-])c3nonc23)c2[nH]cnc2n1	-9.9%[10 µM]	·	2µM*	1.26µM*	·	-14.7%[7.66 µM]
COC(=O)c1ccc(C#CC(NP(=O)(c2ccccc2)c2ccccc2)c2ccccc2)cc1 (stereo not given)	?	·	?	25.1µM*	·	-8.7%
Cc1ccc(CCC(=O)Nc2nccs2)o1	-3.4%[10 µM]	12.5%	?	28.2µM*	-16.3%	-3.4%
COc1ccc(NC(=O)c2nn(C)cc2[N+](=O)[O-])cc1	1.4%[10 µM]	·	0.6%	·	-6.9%[9.22 µM]	·
CCCNC(=O)CSCc1nc(-c2ccc(SC)cc2)oc1C	-52.3%	·	-9.8%	·	-16.5%	-1.4%
Cc1nn(-c2ccccc2)c2[nH]c(=O)c(CNCc3ccc4c(c3)OCO4)cc12	-20.3%	?	?	?	-26.6%	-4.6%
Cc1ccc(C(=O)c2c[nH]c(C(=O)NCc3cccnc3)c2)cc1	-4.3%[10 µM]	?	?	25.1µM*	?	1.0%
Cc1cc(C)cc(NC(=O)CC(C)n2nc(C)cc2C)c1 (stereo not given)	·	-18.6%[46 µM]	·	·	·	·

Assay outcomes as filed in PubChem BioAssay.
